# Data as given in PubChem BioAssay AID488899 (Broad Institute, 2010).
# The whole screen tested about 330,000 compounds, of which about 2,800 (0.85%) were called active. The sample as a whole holds a higher share of actives than the screen did. Unmarked numbers belong to inactive results.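 The calls were made as follows: active = mean inhibition across replicates of 60% or more, whatever share of single replicates reaches that level; inconclusive = some that reach 60%, reason not given; inactive = mean inhibition across replicates below 60%.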
# Assay: inhibitors of MITF-dependent TRPM1 promoter reporter, primary screen, cell-based, SK-MEL-5, single point, luciferase (AID 488899)
# Conditions: SK-MEL-5 TRPM1 promoter luciferase, 24 h; at 12.5 µM; stronger effect = higher value
row,Structure (SMILES),inhibition
1,Cc1ccccc1-n1nc(C)c2c1N=C1C(Cl)=CC(Cl)=CN1C2c1ccc(C(=O)O)cc1 (centres undefined),5.65%
2,CCCC(O)(c1ccccc1)C(c1ccccc1)c1ccccn1 (centres undefined),4.1%
3,COc1ccc(/C=N/Nc2ccccc2C(=O)O)cc1,-4.16%
4,CN1CCN(CCCNC(=O)c2ccc(/C=C3\Oc4ccccc4N(Cc4ccc(Cl)cc4)C3=O)cc2)CC1,96.1% (active)
5,O=C(/C=C/c1ccc([N+](=O)[O-])o1)NNC(=O)c1ccc(F)cc1,80.8% (active)
6,S=C(NCCCc1ccccc1)Nc1ccc(Br)cc1,-6.26%
7,O=C(Oc1ccc(-c2nc(-c3ccccn3)no2)cc1)c1ccccc1,36.6%
8,COc1ccc(CNC(=O)CN2C(=O)c3ccccc3S2(=O)=O)cc1,13.6%
9,CCOc1ccc(CNC(=O)C2CCCN(c3nnc(C)c4c(C)n(-c5ccccc5)nc34)C2)cc1 (centres undefined),48.5%
10,CC(=O)Oc1ccc2c(c1)C(=O)c1ccccc1C2=O,-2.87%
11,COc1cc2c(cc1O)C(SC)=NC(C)(C)C2,73.8% (active)
12,O=C(C[C@H]1C/C=C\C[C@@H](NC(=O)OCC2c3ccccc3-c3ccccc32)C(=O)O[C@@H](c2ccccc2)CNC1=O)N[C@H](CO)Cc1ccccc1,86.8% (active)
13,CC(=NNC(=S)N1CCCCCC1)c1ccccn1,58.9%
14,Cc1cc(C)n(CC(O)COc2ccc(C(C)(C)C)cc2)n1 (centres undefined),-18.8%
15,COc1ccccc1N1CCN(/N=C\C(Br)=C\c2ccccc2)CC1,-56.4%
16,NC(=O)C1(N2CCCC2)CCN(Cc2ccccc2)CC1,-3.66%
17,COCC(=O)Nc1c(C(=O)N2CCCC2)oc2ccccc12,-5.06%
18,CC(NC(=O)c1ccccc1)C(=O)Nc1ccccc1 (centres undefined),-6.34%
19,Cc1n[nH]c(=O)c2c1nnn2Cc1ccc(F)cc1,0.048%
20,C#CCOCCOCCOCCNc1nc(N2CCN(C(=O)CCCCCCCCCCNC(=O)[C@H]([C@@H](C)CC)n3cc(CCCCN=C(N)N)nn3)CC2)nc(N2CCN(C(=O)CCCCCCCCCCNC(=O)[C@H](CO)n3cc(CCCSC)nn3)CC2)n1,72.9% (active)
21,COc1ccc(C2=Nn3c(nnc3-c3ccccc3OC)SC2)cc1OC1CCCC1,65.9% (active)
22,Oc1ccccc1CN1CCN(C(c2ccccc2)c2ccccc2)CC1,5.95%
23,O=C(NCCc1ccc(C(F)(F)F)cc1)c1ccc2c(c1)OCO2,-3.11%

row,Structure (SMILES),inhibition
1,COc1ccc(C(=O)/C=C/Nc2ccccn2)cc1,67.5% (active)
2,COc1ccc2[nH]c3c(C)c4cc[n+](C)cc4c(C)c3c2c1,50.4%
3,O=C(c1ccccc1)N1CCN(c2ccc([N+](=O)[O-])c(NCc3ccco3)c2)CC1,5.6%
4,Cc1ccccc1N1CCN(C(=O)c2cccnc2)CC1,2.88%
5,O=[N+]([O-])c1ccc(C=NN=Cc2ccc([N+](=O)[O-])cc2)cc1,-1.22%
6,CC(=NNC(=O)c1ccncc1)c1ccc(Cl)c(Cl)c1,-7.3%
7,COC(=O)C1CC2=C(CC(C)(C)CC2=O)N(c2ccccc2)C1=O (centres undefined),-6.85%
8,Nc1c(Cl)cc(S(N)(=O)=O)cc1S(N)(=O)=O,-2.87%
9,O=C(c1cccc(S(=O)(=O)N2CCCCCC2)c1)N1CCN(Cc2ccccc2)CC1,-3.86%
10,O=[N+]([O-])c1cccc(C=NN=Cc2ccccc2O)c1,-42.5%
11,COc1cc(OC)cc(C(=O)NNC(=O)CCOc2ccccc2OC)c1,-4.37%
12,CC1(C)C2CCC1(C)C(OC(=O)c1ccc(O)cc1)C2 (centres undefined),-0.433%
13,Cc1ccc(C(C[N+](=O)[O-])c2c(C)cc3ccccn23)cc1 (centres undefined),40.1%
14,CC1C(C)N(C(=O)CCl)c2ccccc2N1C(=O)CCl (centres undefined),91.3% (active)
15,O=C1Nc2cc(C(=O)N3CCC(N4CCCCC4)CC3)ccc2S/C1=C\c1ccccc1,88.1% (active)
16,COc1cccc2c1C(=O)c1c(O)c3c(c(O)c1C2=O)CC(O)(C(C)=NNC(=O)c1ccc(Cl)c(Cl)c1)CC3OC1CC(N)C(O)C(C)O1 (centres undefined),82.2% (active)
17,CC(C)(C)OC(=O)NC(Cc1ccccc1)C(=O)NC(CSC1CCCCO1)C(=O)NN (centres undefined),-5.98%
18,O=C(NN=Cc1ccccc1)c1ccccc1,-52.5%
19,COc1ccc(C2NC(=O)C(=O)/C2=C(\O)c2ccc(Cl)cc2)cc1OC (centres undefined),-6.72%
20,CCC(=C/c1sc2ccc3ccccc3c2[n+]1C)/C=C1\Sc2ccc3ccccc3c2N1C,77.8% (active)
21,Brc1ccc2ncnc(NCc3cccnc3)c2c1,-1.36%
22,O=C1c2ccccc2C(=O)N1CC1c2ccccc2CCN1S(=O)(=O)c1ccccc1 (centres undefined),-6.02%
23,O=C(CCCCCCCC(=O)N1CCCCC1)N1CCCCC1,0.359%

row,Structure (SMILES),inhibition
1,Nc1ccc(-n2nncc2-c2ccco2)cc1,-11.2%
2,Cc1ccc(CNC(=O)c2ccc(CS(=O)Cc3cccc(Cl)c3)o2)cc1 (centres undefined),2.54%
3,COc1ccc(CNC(=O)C[C@H]2C[C@H](C(=O)N3CCOCC3)[C@@]3(CCC4CCCC4)c4[nH]c5ccc(Cl)cc5c4CCN3C2=O)cc1OC,72.7% (active)
4,COc1cc(C#Cc2ccc3cc(CCCO)oc(=O)c3c2)cc(OC)c1,-11.2%
5,O=C(/C=C/Sc1ncn[nH]1)c1ccc(Cl)cc1,90.5% (active)
6,CCOC(=O)C1CCCN(C(=O)/C=C/c2ccc(OC)cc2)C1 (centres undefined),-11.1%
7,CC(C)(C)c1ccc(OC2=CS(=O)(=O)c3ccccc32)cc1,-25.6%
8,CCc1ccc(NC(=O)CN2CCC(C(=O)c3ccc(OC)cc3)CC2)cc1,16.5%
9,COc1ccc(C(=O)CCC(=O)Nc2ccc(Cl)cc2)cc1,-4.44%
10,Clc1ccc(C[n+]2cc(-c3ccc(Cl)cc3)n3c2CCC3)cc1,47.5%
11,CSCCC(NS(=O)(=O)c1ccc2c(c1)oc(=O)n2C)C(=O)NC1CCCc2ccccc21 (centres undefined),4.17%
12,CC(C)(CCl)C(=O)Nc1ccc(Sc2ccc(F)cc2)cc1,-9.91%
13,CCCOc1cccc(C(=O)Nc2nnn(CCC)n2)c1,-31.2%
14,CC(=O)Nc1ccc(NC(=O)C(C)n2c3ccccc3c3nc(=O)cc(C)n32)cc1 (centres undefined),11.5%
15,COc1ccc(Cc2n[nH]c(=S)n2NC(=O)Nc2ccc(C)cc2)cc1,-46.7%
16,CCOC(=O)CN/C=C(\C#N)c1ccc(F)cc1,19.8%
17,COCCSc1nnc(NC(=O)c2cc(OC)c(OC)cc2[N+](=O)[O-])s1,-2.51%
18,C=C(C)C(=O)Nc1cccc(C2=NOC3(C2)C[C@H](C(N)=O)N(C(=O)C(c2ccccc2)c2ccccc2)C3)c1 (some centres undefined),0.48%
19,NS(=O)(=O)c1ccccc1NC(=O)c1c(O)c2ccccc2[nH]c1=O,-57.1%
20,CCN(CC(=O)Nc1c(F)cccc1F)C(=O)Cc1cccs1,-11.1%
21,C#CCOCCOCCOCCNc1nc(N2CCN(C(=O)CCCCCCCCCCNC(=O)[C@H](CCCCN)n3cc(C)nn3)CC2)nc(N2CCN(C(=O)CCCCCCCCCCNC(=O)[C@H](CO)n3cc(CCCSC)nn3)CC2)n1,47.5%
22,Cn1c2ccccc2c2c(C(=O)N3CCN(c4ccc(F)cc4)CC3)cn(C3CCCC3)c(=O)c21,-8.48%
23,Cc1ccsc1C(=O)OCC(=O)c1cc(C)n(CC2CCCO2)c1C (centres undefined),68% (active)

row,Structure (SMILES),inhibition
1,CN1c2ccc(C=O)c3c(C=O)ccc(c23)N(C)C1(C)C,96.4% (active)
2,COc1cc2c(cc1OC)C(Nc1ccc(S(N)(=O)=O)cc1)=NC(C)(C)C2,12.1%
3,CCN(CC)CCCC(C)n1c2nc(=O)[nH]c(=O)c-2nc2cc(Cl)ccc21 (centres undefined),83.3% (active)
4,COc1ccc(CNCCCn2cnc3c(OCc4ccccc4)ncnc32)cc1,-4.78%
5,CCOC(=O)C(CO)NC(=O)C1(NC(C)=O)CCCC1 (centres undefined),-14.8%
6,O=C(CN1CCOc2ccccc21)N1CCC(Cc2ccccc2)CC1,5.49%
7,COc1ccc(C(=O)N[C@H](C(=O)NCc2ccccc2)C(C)C)cc1,9.58%
8,COc1cc2c(cc1OC)C(C(C)C)=NC(C)(C)C2,2.2%
9,Cc1ccc(N2C(=O)CC(Nc3cccc4ccccc34)C2=O)cc1 (centres undefined),8.42%
10,O=C(COC(=O)C1CCN(S(=O)(=O)c2ccc3c(c2)OCCO3)CC1)Nc1ccccc1OC(F)F,-1.73%
11,O=C(Nc1ccccc1)C1CCN(C(=O)c2ccc(Br)cc2)CC1,-9.91%
12,O=C(CSc1n[nH]c(-c2cccs2)n1)N1CCCCC1,-12.1%
13,CC1CCCN(CC(O)COCc2ccccc2)C1 (centres undefined),-13.7%
14,CCC(C)Cn1c(O)cc2nn(-c3nc4ccccc4s3)c(=O)c-2c1C (centres undefined),89% (active)
15,CCn1nnc2cc(C(=O)Nc3ccc(C(=O)OC(C)C)cc3)ccc21,21.6%
16,Cc1cccc(-n2ncc(C#N)c2-n2cccc2)c1,3.18%
17,CCCOc1ccc(C(=O)C(CCC(CNCC)C(=O)c2ccc(OCCC)cc2)CNCC)cc1 (centres undefined),102% (active)
18,COc1ccccc1NC(=O)N(O)C1(C#N)CCCCC1,-7.2%
19,Cc1ccc2nc(Nc3ccccc3O)nc(-c3ccccc3)c2c1,-6.93%
20,CCOc1cc(N2CCOCC2)c(OCC)cc1NC(=O)COc1cccc2cccnc12,83.8% (active)
